Here are results for 40 molecules from PubChem BioAssay (NCATS).

Inconclusive results are not listed. A call without a number means that no potency is given here. Calls of active or inactive are those of the source. The call rests on the fitted dose curve; in most records, active means well fitted inhibition curve with a large enough effect; inconclusive means small, poorly fitted or top-dose-only effect; inactive means flat fitted curve, though single readings scatter.

The target of the assay is Aldehyde dehydrogenase, mitochondrial (Homo sapiens) (UniProt P05091). Description: qHTS for Inhibitors of the Aldehyde Dehydrogenase Family (ALDH2) Primary screen (AID 2061308). Further: nearly all actives have a fitted effect of over 55% in size. Particulars: ALDH2 enzyme inhibition qHTS, 1536-well; series mostly up to 56 µM.
`COc1cc([C@H]2OC[C@@H]3[C@@H](c4ccc(O[C@@H]5O[C@H](CO)[C@@H](O)[C@H](O)[C@H]5O)c(OC)c4)OC[C@]23O)ccc1O`: the Potency result was “inactive”.
On the same count and under the same terms, to `COC(=O)c1[nH]c(=O)c2ccccc2c1-c1ccc[nH]1` belongs “inactive”.
Consider `C[C@@H]1O[C@@H](O[C@H]2[C@H](O)[C@@H](O)[C@H](OC[C@H]3O[C@@H](OC(=O)[C@]45CCC(C)(C)C[C@H]4C4=CCC6[C@@]7(C)CC[C@H](O[C@@H]8OC[C@H](O)[C@H](O[C@@H]9O[C@H](CO)[C@@H](O)[C@H](O)[C@H]9O)[C@H]8O)[C@@](C)(CO)C7CC[C@@]6(C)[C@]4(C)CC5)[C@H](O)[C@@H](O)[C@@H]3O)O[C@@H]2CO)[C@H](O)[C@H](O)[C@H]1O` (stereo not given in full), for which the activity change, negative = inhibition is 1.57% [at 11.2 µM] (inactive).
Regarding `CO[C@H]1C[C@@H]2CC[C@@H](C)[C@@](O)(O2)C(=O)C(=O)N2CCCC[C@H]2C(=O)O[C@H]([C@H](C)C[C@@H]2CC[C@H](n3cnnn3)[C@H](OC)C2)CC(=O)[C@H](C)/C=C(\C)[C@@H](O)[C@@H](OC)C(=O)[C@H](C)C[C@H](C)/C=C/C=C/C=C/1C`, the Potency entry is “inactive”.
Same read-out and setting: to `COC(=O)C1=COC(OC2OC(CO)C(O)C(O)C2O)C2C(C)C(OC(=O)/C=C/c3ccc(O)cc3)C(O)C12` (stereo not given) belongs “inactive”; to `C[C@@H]1O[C@@H](O[C@H]2[C@H](O[C@H]3[C@H](O[C@H]4CC[C@@]5(C)C(CC[C@]6(C)C5CC=C5[C@@H]7CC(C)(C)C[C@@H](O)[C@]7(C)CC[C@]56C)C4(C)C)O[C@H](C(=O)O)[C@@H](O)[C@@H]3O)O[C@H](C(=O)O)[C@H](O)[C@@H]2O)[C@H](O)[C@H](O)[C@H]1O` (stereo not given in full), “inactive”; to `Cc1onc(C(=O)N2CCN(C(c3ccc(Cl)cc3)c3ccc(Cl)cc3)CC2)c1[N+](=O)[O-]`, “inactive”.
On the same count and under the same terms, in the case of `CC(=O)O[C@@H]1C2=C(O)C(=O)[C@](C)(OC(C)=O)C(=O)C2=CO[C@@]12O[C@@H](C)CC[C@H]2OC(C)=O` it was “inactive”; in that of `COc1ccc(C(O)C(C)OC2OC(CO)C(O)C(O)C2O)cc1` (stereo not given), “inactive”.
As for `O=S(=O)(c1ccc(Cl)cc1)N1CCN(c2ccnc3cc(Cl)ccc23)CC1`, the Potency result was “inactive”.
The same measure, in the same setting: in the case of `CCC(C)C(=O)O[C@@H]1[C@@H](O)[C@@H](O[C@H]2O[C@H](CO)[C@@H](O)[C@H](O)[C@H]2O)O[C@H](CO)[C@H]1O` (stereo not given in full) it was “inactive”.
The same measure, in the same setting: to `O=C(O)Cc1cn(C2OCC(O)C(O)C2O[C@@H]2O[C@H](CO)[C@@H](O)[C@H](O)[C@H]2O)c2ccccc12` (stereo not given in full) belongs “inactive”; to `CC(=O)OC1CC(C)C2(CCC3(CC(=O)OC3O)O2)C2(C)CCCC(C)(C)C12` (stereo not given), “inactive”; to `COc1ccc(CCC(=O)O)c(O[C@@H]2O[C@H](CO)[C@@H](O)[C@H](O)[C@H]2O)c1`, “inactive”.
Same read-out and setting: to `O=C(O[C@H]1[C@@H]2C=CO[C@@H](O[C@@H]3O[C@H](CO)[C@@H](O)[C@H](O)[C@H]3O)[C@@H]2[C@@]2(CO)O[C@@H]12)c1ccc(O)cc1` belongs “inactive”; to `CC(=O)OCC1OC(O[C@H]2CC[C@@]3(C)C(CC[C@]4(C)C3CC=C3[C@@H]5CC(C)(C)CC[C@]5(C(=O)O)CC[C@]34C)[C@]2(C)CO)C(O)C(O)C1OC1OC(C)C(O)C(OC2OCC(O)C(O)C2O)C1O` (stereo not given in full), “inactive”; to `COC(=O)C1C(c2ccc(O)cc2)C(C(=O)O)C1c1ccc(O)cc1` (stereo not given), “inactive”.
On to `COc1cc(O)cc(C)c1C(=O)O[C@H]1[C@@H](OC(C)=O)[C@H](n2ccc(=O)[nH]c2=O)O[C@@H]1CO`, for which the Potency entry was “inactive”.
Still for that read-out and setting: in the case of `C/C(=C/C=C\C=C\Cc1cnco1)[C@@H](O)C(C)(C)C(N)=O` it was “inactive”.
The same measure, in the same setting: in the case of `CCCCC1CCN(CCCC(=O)c2ccccc2C)CC1` it was “inactive”; in that of `C=CCC1=C[C@]2(OC)[C@H](C)[C@@H](c3ccc4c(c3)OCO4)O[C@]2(OC)CC1=O`, “inactive”.
Still for that read-out and setting: in the case of `O=S(=O)(NC1CCNCC1)c1cc(S(=O)(=O)c2ccccc2)ccc1C(F)(F)F` it was “inactive”.
In the case of `CCC(O)(C(=O)OCc1ccccc1NC(=O)CCC(=O)O)C(C)O` (stereo not given), the Potency result was “inactive”.
The same measure, in the same setting: in the case of `C=C(C)[C@@H]1CC[C@]2(C(=O)O)CC[C@]3(C)C(CCC4[C@]5(C)C(CC[C@]43C)C(C)(C)[C@@H](O)[C@@H]5C(=O)O)C12` (stereo not given in full) it was “inactive”; in that of `COC(=O)c1ccccc1O[C@@H]1O[C@H](CO)[C@@H](O)[C@H](O)[C@H]1O[C@@H]1O[C@@H](C)[C@H](O)[C@@H](O)[C@H]1O`, “inactive”.
Regarding `CC1=CC(=O)C[C@H]2[C@@H]1CC[C@@H](C)[C@]21CO[C@H](c2ccoc2)C1=O`, the Potency result was “inactive”.
In the case of `O=C(CCCCc1ccc2ccccc2c1)C(F)(F)F`, the Potency entry was “inactive”.
As for `C[C@@]1(O)[C@H](O)[C@@H](CO)O[C@H]1n1ccc(N)nc1=O`, the Potency entry is “inactive”.
As to `CC(=O)O[C@@H]1C[C@]2(C)[C@@]3(CCC4[C@@]5(C)CC[C@H](O[C@@H]6O[C@H](C(=O)O)[C@@H](O)[C@H](OC7OC(CO)C(O)C(O)[C@H]7O[C@@H]7O[C@@H](C)[C@H](O)[C@@H](O)[C@H]7O[C@@H]7OC[C@](O)(CO)[C@H]7O)[C@H]6OC6OC(CO)C(O)C(O)C6O)C(C)(C)C5CC[C@]42C)OC[C@@]12CCC(C)(C)CC23` (stereo not given in full), the activity change, negative = inhibition is 9.13% [at 11.2 µM] (inactive).
Take `C/C=C1\[C@H](O[C@@H]2O[C@H](CO)[C@@H](O)[C@H](O)[C@H]2O)OC=C(C(=O)O)[C@H]1CC(=O)OCCc1ccc(O)cc1`: the Potency result was “inactive”.
Consider `C=C[C@@]1(C)CCC2=C([C@H]1OC(C)=O)[C@H](OC(C)=O)CC1[C@](C)(C(=O)OC)CC[C@H](OC(C)=O)[C@]21C` (stereo not given in full), for which the Potency entry was “inactive”.
On the same count and under the same terms, in the case of `COc1cc(Cc2cnc(N)nc2N)c(C(C)C)cc1OC` it was “inactive”; in that of `CCOC(=O)C(CCc1ccccc1)NC(C)C(=O)N1Cc2ccccc2CC1C(=O)O` (stereo not given), “inactive”; in that of `CCC(C)/C=C(C)/C=C/C1=CC2=C(Cl)C(=O)C(C)(OC(C)=O)C(=O)C2=CN1CCCC(=O)O` (stereo not given), “inactive”.
Still for that read-out and setting: in the case of `C/C=C/C=C/[C@@H]1O[C@](O)([C@H](CC)C(=O)NC/C=C/C=C(\C)[C@@H](OC)[C@@H](C)[C@@H]2O[C@H](/C=C/C=C/C=C(\C)C(=O)c3c(O)ccn(C)c3=O)[C@H](O)[C@@H]2O)[C@H](O)[C@H](O)C1(C)C` it was “inactive”; in that of `Cn1c(=O)c(F)c(Nc2ccc(I)cc2F)c2c(=O)n(CC(O)CO)cnc21` (stereo not given), “inactive”.
Still for that read-out and setting: in the case of `CC(C)=CC1C[C@](C)(O)[C@@H]2[C@H]3CCC4[C@@]5(C)CC[C@H](O[C@@H]6OC[C@H](O)[C@H](O[C@@H]7O[C@H](CO[C@@H]8O[C@H](CO)[C@@H](O)[C@H](O)[C@H]8O)[C@@H](O)[C@H](O)[C@H]7O)[C@H]6O[C@@H]6O[C@@H](C)[C@H](O)[C@@H](O)[C@H]6O)C(C)(C)[C@@H]5CC[C@@]4(C)[C@@]34CO[C@@]2(C4)O1` (stereo not given in full) it was “inactive”.
`COC(=O)C1=C[C@@H](O)[C@@H](O)[C@H](O[C@@H]2O[C@H](COC(=O)/C=C/c3ccccc3)[C@@H](O)[C@H](O)[C@H]2O)C1`: the Potency result was “inactive”.
Same read-out and setting: in the case of `CC(C)(C)NCCCNC(=O)c1cccc(Br)c1` it was “inactive”; in that of `COc1ccc(-n2c(=O)[nH]c3cc(C(=O)NCc4ccc(Cl)cc4)sc3c2=O)nc1OC`, “inactive”.
